Among the data in PubChem BioAssay AID488975 (Johns Hopkins Ion Channel Center, 2010) are B-score values, retold here.

The whole screen tested about 310,000 compounds, of which about 2,600 (0.84%) were called active.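 The calls were made as follows: active = B-score over 3 SD under the library average, and starting fluorescence ratio not unusually high; inactive = the rest.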 Shown is part of a subset that was picked to be rich in actives.

Sequence of High affinity choline transporter 1 (Homo sapiens) (Q9GZV3 whole entry, looked up): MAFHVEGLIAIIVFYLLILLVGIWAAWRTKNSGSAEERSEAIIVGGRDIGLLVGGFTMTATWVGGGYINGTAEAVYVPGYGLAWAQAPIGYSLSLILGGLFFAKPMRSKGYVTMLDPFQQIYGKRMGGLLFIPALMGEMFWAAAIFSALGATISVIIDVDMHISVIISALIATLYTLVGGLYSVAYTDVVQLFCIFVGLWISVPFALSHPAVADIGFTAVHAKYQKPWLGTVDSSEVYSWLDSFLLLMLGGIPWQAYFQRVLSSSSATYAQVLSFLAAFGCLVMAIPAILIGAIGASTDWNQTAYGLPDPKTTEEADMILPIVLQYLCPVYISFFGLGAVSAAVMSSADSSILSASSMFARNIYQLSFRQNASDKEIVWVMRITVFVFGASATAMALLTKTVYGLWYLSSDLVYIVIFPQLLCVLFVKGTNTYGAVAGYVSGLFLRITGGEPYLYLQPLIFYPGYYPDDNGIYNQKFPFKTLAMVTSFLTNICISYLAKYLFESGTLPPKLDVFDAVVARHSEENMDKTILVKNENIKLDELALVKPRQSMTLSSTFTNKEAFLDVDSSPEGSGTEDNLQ

This assay concerns the target High affinity choline transporter 1 (Homo sapiens) (UniProt Q9GZV3). The experiment in a line: inhibitors of human choline transporter CHT (AID 488975).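 As to B-score: choline stimulus applied at its EC90 after an EC20 pre-addition; B-score computed on integrated fluorescence ratio after choline addition.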 As to conditions: CHT-expressing cells, membrane potential dye, choline response, at 10 µM; stronger effect = lower value.
With `O=C(NCCCn1ccnc1)c1ccccc1F`, the B-score result was “inactive”.

For `O=C(CNC(=O)c1ccccc1Br)NCCSc1ccc(Br)cc1`, the B-score result was “inactive”.

As for `CCOc1cc(C(=O)Nc2ccc(S(=O)(=O)Nc3cnc4ccccc4n3)cc2)cc(OCC)c1OCC`, the B-score result is “inactive”.

`CC(NC(=O)c1ccc(N2CCNCC2)c([N+](=O)[O-])c1)C12CC3CC(CC(C3)C1)C2` (stereo not drawn): the B-score is -5.65 (active).

Consider `COc1ccc(Cc2nnc(SCC(=O)N(c3ccccc3)C(C)C)n(N)c2=O)cc1`, for which the B-score result is “inactive”.

As to `CN(C)c1ccc(Nc2c3c4c(cccc4n(C)c2=O)C(=O)c2ccccc2-3)cc1`, the B-score is -9.73 (active).

On to `COc1ccc(NC(=O)c2sc(N3CCOCC3)nc2-c2ccccc2)c(OC)c1`, for which the B-score result was “inactive”.

As to `O=C(NCc1cccs1)C1CCN(S(=O)(=O)c2ccc(Cl)cc2)CC1`, the B-score result was “inactive”.

Consider `CCN(CC)CCC(c1cc(OC)c(OC)c(OC)c1)c1c(OC)cc(OC)c2c(-c3ccccc3)cc(=O)oc12` (stereo not drawn), for which the B-score result was “inactive”.

In the case of `CCOC(=O)C1(CCOC)CCN(Cc2cc3ccccc3s2)CC1`, the B-score result was “inactive”.

Consider `Cc1cc(C)c(-c2c(O)c3ccccc3n(C)c2=O)c(C)c1`, for which the B-score entry is “inactive”.

On to `O=C(CCNC(=O)c1ccc(Br)cc1)Nc1cccc(S(=O)(=O)N2CCCCC2)c1`, for which the B-score result was “inactive”.

Turning to `CCc1ccc(NC(=O)CN2C(=O)COc3ccc(S(=O)(=O)N4CCCC4)cc32)cc1`, the B-score entry was “inactive”.

Regarding `CCC1CCCCN1CCCNC(=O)C1CCC(Cn2c(=O)[nH]c3ccccc3c2=O)CC1` (stereo not drawn), the B-score result was “inactive”.

As to `O=C(NCCC1CCCCN1S(=O)(=O)c1cccs1)C(=O)Nc1ccc(F)cc1F` (stereo not drawn), the B-score result was “inactive”.

`Cc1ccc(N2CC(C(=O)N3CCC4(CC3)CC(=O)c3ccccc3O4)CC2=O)cc1C` (stereo not drawn): the B-score entry is “inactive”.

`COc1ccc(NC(=O)CSc2nc(N)c(-c3ccccc3)c(=O)[nH]2)cc1`: the B-score entry was “inactive”.

Take `CCCCCn1c(=O)c(C(=O)OCC)c(Cl)c2ccccc21`: the B-score was -5.74 (active).

For the molecule `CCN(CC)CCn1cnc2c1c(=O)[nH]c(=O)n2Cc1ccccc1`, the B-score entry is “inactive”.

Take `CC(Oc1ccc2ccccc2c1)C(=O)NNC(=S)NC(=O)c1ccco1` (stereo not drawn): the B-score is -5.21 (active).

`O=C(O)C1C2C=CC(C2)C1C(=O)NCc1ccccc1` (stereo not drawn): the B-score entry is “inactive”.

In the case of `COc1ccc(Cl)cc1NC(=O)CN(C)C(=O)CNC(=O)C12CC3CC(CC(C3)C1)C2`, the B-score entry is “inactive”.

Consider `Cc1ccc(SCC(=O)Nc2nncs2)cc1`, for which the B-score result is “inactive”.

For `Cc1ccc(OCC(=O)OC(C)CN(C)Cc2ccccc2)cc1` (stereo not drawn), the B-score result is “inactive”.

Consider `CN1C(=O)/C(=C/c2ccc(C(=O)NC3CCCC3)cc2)Oc2ccccc21`, for which the B-score result is “inactive”.

`COc1ccc(C(=NN)c2ccc(OC)cc2)cc1`: the B-score entry was “inactive”.

For `C=CCNC(=O)C1CC2c3ccccc3C1c1ccccc12` (stereo not drawn), the B-score result was “inactive”.

For the molecule `CN(c1cccc(NC(=O)c2ccc(CN3CCc4ccccc4C3)cc2)c1)S(C)(=O)=O`, the B-score entry is “inactive”.

In the case of `COc1ccc(/C=C2\SC(=O)N(CCC(=O)NCCCn3ccnc3)C2=O)cc1`, the B-score result is “inactive”.

For the molecule `CNC(=O)/C(=C\C=C\c1ccccc1)NC(=O)c1ccc([N+](=O)[O-])cc1`, the B-score result is “inactive”.

Take `Cc1ccc(-c2nn(-c3ccccc3)cc2/C=C/C(=O)Nc2cccc(S(N)(=O)=O)c2)cc1`: the B-score result is “inactive”.

Turning to `CCOC(=O)C1CCN(c2ncnc3c2oc2ccc(Br)cc23)CC1`, the B-score result is “inactive”.

With `CCC1Nc2ncnc(N3CCN(c4ccccc4)CC3)c2N(Cc2ccc(Cl)cc2)C1=O` (stereo not drawn), the B-score result was “inactive”.

Take `Cc1ccc2nc(SCC(=O)Nc3cccc4ccccc34)nc(=O)n2c1`: the B-score entry is “inactive”.

As for `CN(Cc1ccccc1F)C(=O)C(Cc1ccccc1)NC(=O)c1ccccc1` (stereo not drawn), the B-score result was “inactive”.

On to `O=C(Nc1ccncc1)c1ccccc1[N+](=O)[O-]`, for which the B-score entry is “inactive”.

As for `CC(C)CC(=O)Nc1nnc(S(=O)(=O)N(C)c2ccc(Cl)cc2)s1`, the B-score result is “inactive”.

On to `C=CCNc1cnn(-c2ccc(C)cc2)c(=O)c1Cl`, for which the B-score result is “inactive”.

With `C/C(=N/NC(=O)c1cc(Cl)ccc1O)C12CC3CC(CC(C3)C1)C2`, the B-score is -7.51 (active).

As for `COc1ccc2c(c1)O/C(=C\c1ccccc1O)C2=O`, the B-score entry was “inactive”.

For `COc1ccc(C(C#N)(CC(=O)O)c2cnccn2)cc1OC` (stereo not drawn), the B-score result was “inactive”.

As for `CCCn1c(C)cc(/C=C(\C#N)C(=O)OCC(=O)N(C)c2c(N)n(Cc3ccccc3)c(=O)[nH]c2=O)c1C`, the B-score entry was “inactive”.

As to `Cc1ccccc1-n1c(C)cc(/C=C2\NC(=O)NC2=O)c1C`, the B-score was -8.08 (active).

Consider `O=C(Nc1cccc2cccnc12)c1cccc(Cl)c1`, for which the B-score entry is “inactive”.

`COc1ccc(CCNC(=O)C(=O)NCC2CCCN2S(=O)(=O)c2cccs2)cc1OC` (stereo not drawn): the B-score entry is “inactive”.

In the case of `COc1nc(OC)nc(N(C)CCO)n1`, the B-score is -12.4 (active).

For `CC1=NNC(=O)C1Cc1c(Cl)cccc1Cl` (stereo not drawn), the B-score entry was “inactive”.

In the case of `O=C(c1ccncc1)N1CCN(S(=O)(=O)c2cc(C(F)(F)F)cc(C(F)(F)F)c2)CC1`, the B-score result is “inactive”.

On to `O=C(Cc1c[nH]c2ccccc12)OCCOC(=O)Cc1c[nH]c2ccccc12`, for which the B-score entry was “inactive”.

Consider `CCOC(=O)C(C)N(c1ccccc1Cl)S(C)(=O)=O` (stereo not drawn), for which the B-score result was “inactive”.

As for `CCOC(=O)c1cc(C(C)C)sc1NC(=O)COC(=O)c1nccnc1N`, the B-score result is “inactive”.

Regarding `C/C(=N\NC(=O)c1cccnc1)c1ccc(-c2ccccc2)cc1`, the B-score entry was “inactive”.

As for `CCCCN(C(=O)CCNC(=O)NC12CC3CC(CC(C3)C1)C2)c1c(N)n(CCCC)c(=O)[nH]c1=O`, the B-score entry is “inactive”.

As for `O=C(NCCCc1ccccc1)C(=O)NCC1OCCN1S(=O)(=O)c1ccccc1` (stereo not drawn), the B-score entry was “inactive”.

For the molecule `Cc1ccc(C)c(-c2nnc(NC(=O)CS(=O)(=O)c3ccccc3)o2)c1`, the B-score result is “inactive”.

Take `CCC(Oc1ccccc1C)C(=O)Nc1ccc(S(=O)(=O)Nc2cc(C)on2)cc1` (stereo not drawn): the B-score is -6.05 (active).

As for `Cc1cc(OCC(=O)N(C)c2c(N)n(Cc3ccccc3)c(=O)[nH]c2=O)c(C(C)C)cc1Cl`, the B-score entry was “inactive”.

Regarding `O=C(NCCC1CCCCN1S(=O)(=O)c1ccc(F)cc1)C(=O)NC1CC1` (stereo not drawn), the B-score result was “inactive”.

Take `CN(CCC#N)c1ncnc2scc(-c3ccccc3)c12`: the B-score was -6.05 (active).

As to `C/C(=N\Nc1nc2ccccc2[nH]1)c1cccs1`, the B-score is -6.15 (active).

On to `O=C(NNC(=S)NCc1ccco1)C(c1ccccc1)c1ccccc1`, for which the B-score result is “inactive”.

Regarding `O=C(N/N=C/c1cc(Cl)cc([N+](=O)[O-])c1O)C(O)(c1ccccc1)c1ccccc1`, the B-score entry is “inactive”.

In the case of `C=CCn1cnc2scc(-c3ccccc3)c2c1=O`, the B-score result was “inactive”.

`CCN(CC)c1ccc(/C=N/Nc2nc(C)cc(C)n2)c(O)c1`: the B-score entry was “inactive”.

Regarding `COc1ccc(C(=O)NC2CC2)cc1OC1CCN(Cc2cnn(C)c2)CC1`, the B-score result was “inactive”.

As for `COc1ccc(-c2cc(C(=O)N/N=C/c3cccnc3)c3ccccc3n2)c(OC)c1`, the B-score result is “inactive”.

As to `OCC[C@H]1C[C@@H](O)[C@H](O)[C@@]2(OCCc3ccccc32)O1`, the B-score result was “inactive”.

For `CCOC(=O)N1CCN(C(=O)C2CCN(S(=O)(=O)c3cc(Cl)ccc3OCC)CC2)CC1`, the B-score result was “inactive”.

`O=C(NCCCn1ccnc1)C(=O)c1cn(CC(=O)N2CCCCCC2)c2ccccc12`: the B-score was -6.23 (active).

As to `COc1cc(C2C(C(=O)c3cccs3)=C(O)C(=O)N2CCN2CCOCC2)ccc1OCCC(C)C` (stereo not drawn), the B-score result was “inactive”.

`CC(C)(C)NC(=O)NC(=O)CN1CCC(Cc2ccccc2)CC1`: the B-score was -7.19 (active).

For the molecule `FC(F)(F)c1cccc(NC(=S)Nc2cccc(Cl)c2)c1`, the B-score is -9.9 (active).

As to `COc1ccc(/C=C2\SC(=S)N(CCC(=O)Nc3ccccn3)C2=O)cc1OC`, the B-score result is “inactive”.

As to `Cc1cc(/C=C2/NC(=O)NC2=O)c(C)n1-c1cccnc1`, the B-score result is “inactive”.

With `COC(=O)C1=C(C)N(C)C(C)=C(C(=O)OC)C1c1cccc(Br)c1`, the B-score entry is “inactive”.

On to `COc1cc2ccccc2cc1C(=O)Nc1ccc(S(=O)(=O)Nc2cc(C)on2)cc1`, for which the B-score was -5.68 (active).

With `O=C(c1cc(-c2ccco2)nc2ccccc12)N(Cc1nnc(-c2ccc(Cl)cc2)o1)C1CC1`, the B-score entry is “inactive”.

As to `O=C(Nc1ccccc1C(=O)NCCCn1ccnc1)c1ccc(Cl)cc1Cl`, the B-score was -5.25 (active).

With `COc1ccc(C(=O)C2CCCN(C(=O)c3ccc(OC)o3)C2)c(C)c1` (stereo not drawn), the B-score entry was “inactive”.

Turning to `Cc1cccc(-c2nc3ccc(C(=O)NCCN4CCN(C)CC4)cc3nc2-c2cccc(C)c2)c1`, the B-score was -5.67 (active).

For the molecule `COc1ccc(NS(=O)(=O)c2ccc(C)c(C(=O)NCC(c3cccs3)N3CCOCC3)c2)cc1` (stereo not drawn), the B-score result is “inactive”.

Regarding `Cc1cc(OC(C)C(=O)Nc2ccc(S(=O)(=O)Nc3onc(C)c3C)cc2)cc(C)c1Cl` (stereo not drawn), the B-score is -4.96 (active).

With `CC1(C)CC(=O)c2sc(N)nc2C1`, the B-score result was “inactive”.

On to `CCC1(c2ccccc2)NC(=O)N(CC(=O)c2ccc3c(c2)OCO3)C1=O` (stereo not drawn), for which the B-score result was “inactive”.

With `CCOC(=O)[C@H]1[C@H]2COc3ccc(Cl)cc3[C@@H]2N2C(=O)c3cc(C)ccc3NC(=O)[C@@]12C`, the B-score entry is “inactive”.

As to `O=C(Nc1ncccc1O)c1ccc(S(=O)(=O)N2CCCC2)cc1`, the B-score entry is “inactive”.

For `COc1cc(N)c(Cl)cc1C(=O)OCC(=O)c1ccc2c(c1)NC(=O)CO2`, the B-score entry was “inactive”.

Turning to `CCN1CCN(c2ccc(S(=O)(=O)N3CCCCC3)cc2NC(=O)c2cccc(NC(C)=O)c2)CC1`, the B-score result was “inactive”.

In the case of `COc1cccc(N2CC(NC(=O)c3ccc4ccccc4c3)CC2=O)c1` (stereo not drawn), the B-score entry was “inactive”.

Take `COc1ccc(Cn2c(=O)sc3ccccc32)cc1OC`: the B-score is -5.56 (active).

`Cc1ccc(NC(=O)CN2CCc3ccccc3C2)cc1C`: the B-score entry is “inactive”.

Take `O=C1Nc2ccccc2C12Nc1ccccc1S2` (stereo not drawn): the B-score entry is “inactive”.

For `COc1ccc(OCC(=O)OCCN(C)C)cc1`, the B-score is -11 (active).

In the case of `NC1=NC(c2ccc([N+](=O)[O-])cc2)N(c2ccc(F)cc2)C(N)=N1` (stereo not drawn), the B-score entry was “inactive”.

Take `CCOC(=O)C1CCN(C(=O)c2oc3ccc(S(=O)(=O)N4CCCCCC4)cc3c2C)CC1`: the B-score result is “inactive”.

As to `CC(C)Oc1ccc(S(=O)(=O)N2CCOCC2)cc1NC(=O)C1CSC2(C)CCC(=O)N12` (stereo not drawn), the B-score result was “inactive”.

In the case of `Cc1nc2c(c(C)nn2-c2ccccc2)c(C)c1C`, the B-score entry is “inactive”.

Turning to `CCCN(CC(=O)Nc1ccccc1OC)C(=O)CCC(=O)c1ccc(F)cc1`, the B-score entry was “inactive”.

Take `COc1ccc(S(=O)(=O)NCc2cccnc2)cc1NC(=O)c1ccc(C)cc1`: the B-score result is “inactive”.

In the case of `O=C(CCCCO)c1ccc(O)c(Cl)c1`, the B-score result was “inactive”.

For the molecule `COc1ccc(N(C)S(=O)(=O)c2ccc3c(c2)CC(C)N3C(=O)C2CC2)c(OC)c1` (stereo not drawn), the B-score entry is “inactive”.

On to `CCN(CC)CCC(c1ccc2c(c1)OCO2)c1c(OC)cc(OC)c2c(-c3ccccc3)cc(=O)oc12` (stereo not drawn), for which the B-score was -6.84 (active).

In the case of `COc1ccc(N2C(=O)CC(SC(C)C)C2=O)cc1` (stereo not drawn), the B-score result is “inactive”.
